Consider nine compounds from PubChem BioAssay (NCI).

Compounds without any hit were thinned out: in the full panel of roughly 83,000, 20% have a hit.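 The test compound was applied at a single concentration to cells in 96-well plates for 48 hours, and percent growth was recorded.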 A number with no mark means an inactive call. Active and inactive are the calls of the source. Rule for the calls: active = growth percent below 10; inactive = the rest.

Test in all cases: NCI-60 one-dose screen, 48 h (100 = growth as untreated, 0 = no growth, -100 = all killed)
For one assay, the system named is SR leukemia. Particulars: 10 µM unless noted.
The subject of a further assay is RPMI-8226 leukemia. Particulars: 10 µM unless noted.
The next assay has as its system OVCAR-8 ovarian. The settings on record: 10 µM unless noted.
For the next assay, the system named is OVCAR-5 ovarian. Particulars: 10 µM unless noted.
The subject of another assay is SK-OV-3 ovarian. Particulars: 10 µM unless noted.
In another assay the test system is IGROV1 ovarian. The settings on record: 10 µM unless noted.
The subject of the next assay is OVCAR-3 ovarian. The settings on record: 10 µM unless noted.
Another assay concerns HS 578T breast. The settings on record: 10 µM.
The next assay relates to NCI/ADR-RES ovarian. The settings on record: 10 µM unless noted.
The subject of another assay is T-47D breast. Particulars: 10 µM unless noted.
For another assay, the system named is BT-549 breast. Particulars: 10 µM unless noted.
In another assay the test system is MDA-MB-435 melanoma. The settings on record: 10 µM unless noted.
Another assay concerns SW-620 colon. The settings on record: 10 µM unless noted.
The next assay has as its system MCF7 breast. Particulars: 10 µM unless noted.
The next assay has as its system HCC-2998 colon. The settings on record: 10 µM unless noted.
A further assay has as its system KM12 colon. The settings on record: 10 µM unless noted.
The next assay deals with HCT-116 colon. Particulars: 10 µM unless noted.
The test system of another assay is OVCAR-4 ovarian. Particulars: 10 µM unless noted.

Turning to `C[C@]12CCc3nc(Nc4ccc(O)cc4)sc3C1=CC[C@@H]1[C@@H]2CC[C@]2(C)/C(=N/NC(N)=S)CC[C@@H]12`, the growth in the assay on SR leukemia was -5.27% (active); in the assay with RPMI-8226 leukemia, -16.3% (active); in the assay on OVCAR-8 ovarian, 4.45% (active); in the assay with OVCAR-5 ovarian it was 49.9%; in the assay with SK-OV-3 ovarian, -19% (active); with IGROV1 ovarian, -61.2% (active). Also, the growth in the assay with OVCAR-3 ovarian was -68.8% (active); with HS 578T breast it was -4.57% (active); in the assay on NCI/ADR-RES ovarian it was 15%; in the assay with T-47D breast it was -31.6% (active); in the assay with BT-549 breast, 9.89% (active); in the assay with MDA-MB-435 melanoma, -68.5% (active). Also, the growth is -62% (active) in the assay on SW-620 colon, -35% (active) in the assay on MCF7 breast, -18.2% (active) in the assay with HCC-2998 colon and -64.9% (active) in the assay on KM12 colon.

With `CC1=NOCC(=O)N1`, the growth is 97.5% in the assay on SR leukemia; 99.9% with RPMI-8226 leukemia; 107% in the assay with OVCAR-8 ovarian; 95.3% in the assay with OVCAR-5 ovarian; 103% in the assay on SK-OV-3 ovarian; 104% in the assay on IGROV1 ovarian. The growth in the assay with OVCAR-3 ovarian is 108%; in the assay with HS 578T breast, 117%; with T-47D breast it was 99.1%; in the assay on BT-549 breast, 104%; with MDA-MB-435 melanoma it was 100%; with SW-620 colon, 103%. In addition, the growth was 98.6% in the assay with MCF7 breast, 98.5% with HCT-116 colon, 116% in the assay on HCC-2998 colon and 107% with KM12 colon.

With `COc1cc(C2=NOC(c3cc(OC)c(OC)c(OC)c3)C2)ccc1OCCCCOc1cc2c(cc1OC)C(=O)N1CCC[C@H]1C=N2` (some centres not stated), the growth in the assay with SR leukemia was -24.8% (active); in the assay with RPMI-8226 leukemia, -27.3% (active); in the assay with OVCAR-8 ovarian it was 6.96% (active); in the assay with OVCAR-5 ovarian it was 9.04% (active); with SK-OV-3 ovarian, 10.4%; in the assay with IGROV1 ovarian, -3.57% (active). Also, the growth in the assay with OVCAR-3 ovarian is -34.1% (active); in the assay with HS 578T breast it was -10.4% (active); with NCI/ADR-RES ovarian, 18.4%; in the assay on T-47D breast, -11.9% (active); in the assay with BT-549 breast, -96.8% (active); with MDA-MB-435 melanoma, -74.1% (active). The growth is -5.09% (active) in the assay with MCF7 breast, 2.63% (active) in the assay with HCT-116 colon, -57.4% (active) with HCC-2998 colon and -24.3% (active) in the assay on KM12 colon.

On to `COc1ccc2[nH]c(C(=O)OCc3ccc4cccc(O)c4n3)cc2c1`, for which the growth with SR leukemia was -3.51% (active); in the assay with RPMI-8226 leukemia, -45.9% (active); with OVCAR-8 ovarian, 0.942% (active); in the assay with OVCAR-4 ovarian, -59.2% (active); with SK-OV-3 ovarian, 68.4%; with IGROV1 ovarian, -91.2% (active). Besides, the growth is -84.8% (active) in the assay on OVCAR-3 ovarian; -8.82% (active) in the assay with HS 578T breast; -18.9% (active) with NCI/ADR-RES ovarian; -53.9% (active) with T-47D breast; -79.3% (active) in the assay on BT-549 breast; -86.2% (active) with MDA-MB-435 melanoma. Further, the growth is -72.8% (active) with SW-620 colon; -39% (active) with MCF7 breast; -77.7% (active) in the assay with HCT-116 colon; -35.8% (active) in the assay with HCC-2998 colon; 10.7% with KM12 colon.

Turning to `CCCCN(CCCC)CCC(O)c1cc2ccc(C(F)(F)F)cc2c2cc(C(F)(F)F)ccc12` (configuration not stated), the growth in the assay on SR leukemia was -36.8% (active); in the assay on RPMI-8226 leukemia it was -9.02% (active); with OVCAR-8 ovarian, 48.6%; in the assay on OVCAR-5 ovarian it was 74.9%; in the assay on SK-OV-3 ovarian it was 74.2%; in the assay on IGROV1 ovarian, 40.3%. The growth in the assay on OVCAR-3 ovarian is 30.2%; in the assay on HS 578T breast, 58%; in the assay on NCI/ADR-RES ovarian, 59.8%; with BT-549 breast it was 91.3%; in the assay on MDA-MB-435 melanoma, 54.2%; in the assay with MCF7 breast it was 6.74% (active). In addition, the growth with HCT-116 colon was 30.5%; in the assay with HCC-2998 colon, -34.8% (active); in the assay with KM12 colon it was 12.9%.

On to `COc1ccc(Nc2ncccc2C(=O)NCc2cn(Cc3cc(OC)cc(OC)c3)nn2)cc1`, for which the growth with SR leukemia was 84.8%; with RPMI-8226 leukemia, 99.8%; in the assay on OVCAR-8 ovarian, 97.6%; with OVCAR-4 ovarian, 98%; in the assay with SK-OV-3 ovarian, 98.7%; with IGROV1 ovarian, 113%. The growth in the assay on OVCAR-3 ovarian was 96.5%; in the assay on HS 578T breast it was 86.2%; in the assay with NCI/ADR-RES ovarian it was 89.7%; in the assay with T-47D breast, 93.6%; with BT-549 breast, 98.4%; with MDA-MB-435 melanoma, 106%. Further, the growth in the assay with SW-620 colon was 105%; with MCF7 breast it was 104%; in the assay with HCT-116 colon, 94.8%; with HCC-2998 colon, 103%; with KM12 colon it was 102%.

On to `Oc1[nH]c2ccc(Cl)cc2c1/C=c1/ccc2c(c1)N=C(c1ccc(F)cc1)N=2`, for which the growth was 8.49% (active) with SR leukemia; 69.2% in the assay on RPMI-8226 leukemia; 84.7% with OVCAR-8 ovarian; 79.4% with OVCAR-4 ovarian; 87.4% in the assay on SK-OV-3 ovarian; 5.76% (active) in the assay with IGROV1 ovarian. Further, the growth in the assay on OVCAR-3 ovarian was 72%; in the assay on HS 578T breast, 68.1%; with NCI/ADR-RES ovarian, 44.3%; with T-47D breast, 62.6%; in the assay with BT-549 breast, 27.8%; with MDA-MB-435 melanoma, -44% (active). In addition, the growth with SW-620 colon was 19.3%; in the assay with MCF7 breast it was 10.6%; with HCT-116 colon it was 9.48% (active); with HCC-2998 colon, 74%; in the assay on KM12 colon, 48.6%.

As for `COc1cc(-c2nc(-c3nc4cc(C(=O)c5ccccc5)ccc4[nH]3)cc3c2[nH]c2ccccc23)cc(OC)c1OC`, the growth in the assay on SR leukemia was 81.6%; with RPMI-8226 leukemia it was 42%; in the assay with OVCAR-8 ovarian, 67.4%; in the assay with OVCAR-4 ovarian, 96.8%; with SK-OV-3 ovarian, 146%; in the assay on IGROV1 ovarian it was 107%. Further, the growth was 101% in the assay on OVCAR-3 ovarian; 95.7% in the assay with HS 578T breast; 88.7% in the assay on NCI/ADR-RES ovarian; 88.9% with T-47D breast; 79.7% in the assay with BT-549 breast; 96.2% in the assay on MDA-MB-435 melanoma. The growth was 103% with SW-620 colon; 86.3% with MCF7 breast; 82.6% with HCT-116 colon; 104% with HCC-2998 colon; 84.5% with KM12 colon.

Turning to `COc1cc(C)cc2oc3oc(=O)c(-c4csc(-c5cc6ccccc6oc5=O)n4)cc3c(=O)c12`, the growth with SR leukemia is 113%; in the assay on RPMI-8226 leukemia, 109%; with OVCAR-8 ovarian, 103%; in the assay on OVCAR-5 ovarian, 109%; with SK-OV-3 ovarian it was 120%; with IGROV1 ovarian, 117%. The growth in the assay with OVCAR-3 ovarian is 116%; in the assay on HS 578T breast, 120%; in the assay on NCI/ADR-RES ovarian, 105%; with BT-549 breast, 107%; in the assay on MDA-MB-435 melanoma, 105%; in the assay with SW-620 colon it was 105%. Also, the growth is 101% in the assay on MCF7 breast, 106% with HCT-116 colon, 106% in the assay on HCC-2998 colon and 107% with KM12 colon.
